According to PubChem BioAssay AID1159580 (chemical genetic matrix, 2015):
Several values for one entry are separate records, joined by “and”; a condition that tells them apart may be missing. Equal values may be shown once. The whole screen tested about 5,500 compounds, of which about 2,000 (36%) were called active. Roughly 18% stayed inconclusive and do not appear here. Rule as the data show it: active = normalized growth mostly below about 0.91 (no sharp cut-off); inconclusive = no clear call, values can overlap the other calls; inactive = mostly above about 0.92. The list shows a part of the results. Where a SMILES comes first, the peptide text is derived from it.

Test: chemical genetic growth profiling, strain panel (AID 1159580);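 also: tested at 20 µM; growth read once vehicle control cultures reached saturation at 30 °C; 1 = growth at the plate median or of vehicle wells; lower values mean less growth of the strain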
Conditions: S. cerevisiae deletion strains, growth OD

Measured: normalized growth

CC(=O)N[C@@H](CC(=O)O)C(=O)N[C@@H](CCC(=O)O)C(=O)O (Ac-Asp-Glu-OH)
inactive: locus YAL013W, strain DEP1, active compounds read low 0.996 | locus YAL021C, strain ccr4, active compounds read low 1 | locus YAL026C, strain drs2, active compounds read low 1.01 | locus YAL030W, strain snc1, active compounds read low 1.01 | locus YBL061C, strain skt5, active compounds read low 1 | locus YBR009C, strain hhf1, active compounds read low 0.969 | locus YBR021W, strain FUR4, active compounds read low 1.02 | locus YBR023C, strain chs3, active compounds read low 1.01 | locus YBR171W, strain sec66, active compounds read low 1 | locus YBR229C, strain ROT2, active compounds read low 1.01 | locus YBR231C, strain swc5, active compounds read low 0.997 | locus YBR279W, strain paf1, active compounds read low 1 | locus YCL011C, strain gbp2, active compounds read low 1 | locus YCL016C, strain dcc1, active compounds read low 0.998 | locus YCL029C, strain bik1, active compounds read low 0.989 | locus YCL061C, strain MRC1, active compounds read low 1 | locus YCL069W, strain vba3, active compounds read low 1 | locus YCR088W, strain abp1, active compounds read low 1 | locus YDL005C, strain med2, active compounds read low 1 | locus YDL035C, strain GPR1, active compounds read low 1.01 | locus YDL040C, strain nat1, active compounds read low 0.998 | locus YDL074C, strain BRE1, active compounds read low 1.03 | locus YDL101C, strain DUN1, active compounds read low 1.03 | locus YDL134C, strain PPH21, active compounds read low 1.02 | locus YDL185W, strain tfp1, active compounds read low 1 | locus YDL192W, strain arf1, active compounds read low 0.996 | locus YDR001C, strain nth1, active compounds read low 1 | locus YDR069C, strain doa4, active compounds read low 1 | locus YDR101C, strain arx1, active compounds read low 0.98 | locus YDR137W, strain rgp1, active compounds read low 1.03 | locus YDR150W, strain NUM1, active compounds read low 1.02 | locus YDR159W, strain sac3, active compounds read low 0.983 | locus YDR162C, strain NBP2, active compounds read low 1.02 | locus YDR195W, strain ref2 0.985 | locus YDR297W, strain sur2, active compounds read low 0.996 | locus YDR318W, strain mcm21, active compounds read low 0.981 | locus YDR334W, strain swr1, active compounds read low 1.01 | locus YDR335W, strain msn5, active compounds read low 1 | locus YDR388W, active compounds read low 0.989 | locus YDR392W, strain spt3, active compounds read low 0.898 | locus YDR502C, strain sam2, active compounds read low 0.989 | locus YEL003W, strain gim4, active compounds read low 1 | locus YEL037C, strain rad23, active compounds read low 1.01 | locus YEL061C, strain CIN8 (second series), active compounds read low 1 | locus YEL061C, strain CIN8, active compounds read low 1.01 | locus YER015W, strain faa2, active compounds read low 1 | locus YER016W, strain bim1, active compounds read low 1 | locus YER110C, active compounds read low 0.987 | locus YER111C, strain swi4, active compounds read low 0.993 | locus YER155C, strain BEM2 (second series), active compounds read low 1.01 | locus YER155C, strain BEM2, active compounds read low 1.01 | locus YER167W, strain BCK2, active compounds read low 1 | locus YFR010W, strain ubp6, active compounds read low 1.01 | locus YGL078C, strain dbp3, active compounds read low 0.993 | locus YGL086W, strain mad1, active compounds read low 0.994 | locus YGL167C, strain pmr1, active compounds read low 0.995 | locus YGL173C, strain kem1, active compounds read low 1.01 | locus YGL227W, strain vid30, active compounds read low 1 | locus YGL240W, strain doc1, active compounds read low 0.987 | locus YGL248W, strain PDE1, active compounds read low 1.02 | locus YGL253W, strain hxk2, active compounds read low 1.02 | locus YGR078C, strain PAC10, active compounds read low 1.01 | locus YGR135W, strain pre9, active compounds read low 0.995 | locus YGR229C, strain SMI1, active compounds read low 1.01 | locus YGR252W, strain gcn5, active compounds read low 0.97 | locus YHR013C, strain ard1, active compounds read low 0.977 | locus YHR027C, strain rpn1, active compounds read low 1.01 | locus YHR030C, strain SLT2, active compounds read low 1.01 and 0.999 | locus YHR079C, strain IRE1 (second series), active compounds read low 0.992 | locus YHR079C, strain IRE1, active compounds read low 0.99 | locus YHR094C, strain hxt1, active compounds read low 0.985 | locus YHR129C, strain ARP1, active compounds read low 1.01 | locus YHR142W, strain chs7, active compounds read low 1.04 | locus YHR200W, strain rpn10, active compounds read low 0.998 | locus YIL066C, strain RNR3, active compounds read low 1.01 | locus YIL073C, strain SPO22, active compounds read low 1 | locus YIL125W, strain kgd1, active compounds read low 0.982 | locus YIR030C, strain dcg1, active compounds read low 0.992 | locus YJL092W, strain hpr5, active compounds read low 1.01 | locus YJL095W, strain BCK1 (second series), active compounds read low 1 | locus YJL095W, strain BCK1, active compounds read low 1.02 and 0.976 | locus YJL115W, strain asf1, active compounds read low 0.999 | locus YJL129C, strain trk1, active compounds read low 1.01 | locus YJL134W, strain LCB3, active compounds read low 1.01 | locus YJL154C, strain vps35, active compounds read low 1 | locus YJL164C, strain tpk1, active compounds read low 1 | locus YJL166W, strain qcr8, active compounds read low 1.01 | locus YJL168C, strain set2, active compounds read low 0.99 | locus YJL187C, strain SWE1 (second series), active compounds read low 1.01 | locus YJL187C, strain SWE1, active compounds read low 1 | locus YJR043C, strain POL32, active compounds read low 1.01 | locus YJR066W, strain TOR1, active compounds read low 0.904
